The antibiotic and cytotoxicity screens of Wong et al. (2023)
Hit rate of the full screen: of about 39,000 compounds, about 1,500 (3.8%) were called active. Many of the other results were omitted from the sample, so actives are more common in it than they were.

Test system: HSkMC (human skeletal muscle cells)
Test: cytotoxicity call (relative viability < 0.9)
Conditions: 10 µM

Question: Which cytotoxicity call does the source give for `C[C@@H]1CN([C@@H](C)CO)C(=O)c2cc(NC(=O)Nc3ccc(C(F)(F)F)cc3)ccc2O[C@@H](C)CCCCO[C@H]1CN(C)CC1CCCCC1` here?
Answer: inactive

Question: For `C=CC[C@H](CC(=O)N(CCO)Cc1ccccc1)C(=O)N[C@@H](COC(=O)[C@H](CC=C)CC(=O)OC(C)(C)C)Cc1c[nH]c2ccccc12`, which cytotoxicity call is on record?
Answer: inactive

Question: With `C[C@@H]1CCCCO[C@@H](CN(C)Cc2ccc(C(=O)O)cc2)[C@@H](C)CN([C@@H](C)CO)C(=O)c2cc(NS(=O)(=O)c3cccs3)ccc2O1` as the compound, how does the cytotoxicity call read?
Answer: inactive

Question: How did the cytotoxicity call turn out when `CC(C)[Si]1(C(C)C)OCc2cc(-c3ccc(-c4ccc(Cl)c(Cl)c4)o3)nc(-c3ccccc3)c21` was run?
Answer: inactive

Question: Which cytotoxicity call does the source give for `Cc1ccc(S(=O)(=O)N(C)C[C@H]2OCCCC[C@H](C)Oc3ccc(NC(=O)Nc4ccc(F)cc4)cc3C(=O)N([C@@H](C)CO)C[C@@H]2C)cc1` here?
Answer: inactive

Question: For `COc1ccc(CN(C)C[C@H]2Oc3c(NC(=O)c4ccc(-c5nccs5)cc4)cccc3C(=O)N([C@@H](C)CO)C[C@@H]2C)cc1`, which cytotoxicity call is on record?
Answer: inactive

Question: How did the cytotoxicity call turn out when `Cc1ccccc1S(=O)(=O)N1C[C@H](O)COC[C@H]2O[C@@H](CC(=O)NCc3ccccc3Cl)CC[C@@H]21` was run?
Answer: inactive

Question: How did the cytotoxicity call turn out when `CN(Cc1ccc(/C=C/C(=O)Nc2ccc(-c3ccccc3)cc2N)cc1)CC12CC3CC(CC(C3)C1)C2` was run?
Answer: active

Question: Which cytotoxicity call does the source give for `CC(C)NC(=O)Nc1ccc2c(c1)C(=O)N([C@@H](C)CO)C[C@@H](C)[C@H](CN(C)CC1CCCCC1)OCCCC[C@@H](C)O2` here?
Answer: inactive

Question: Which cytotoxicity call does the source give for `O=C(CCCCCCC(=O)Nc1ccc([C@H]2O[C@@H](CSc3ccncc3)C[C@H](c3ccccc3)O2)cc1)NO` here?
Answer: inactive

Question: With `Cc1[nH]c(=O)[nH]c(=O)c1S(=O)(=O)N1CCN(c2ccccc2)CC1` as the compound, how does the cytotoxicity call read?
Answer: inactive

Question: With `C[C@@H]1CN([C@@H](C)CO)C(=O)c2cccc(NC(=O)Nc3ccccc3)c2O[C@H]1CN(C)Cc1ccc(Oc2ccccc2)cc1` as the compound, how does the cytotoxicity call read?
Answer: inactive

Question: `C[C@@H]1CN([C@H](C)CO)C(=O)c2cccc(NC(=O)Nc3ccc(C(F)(F)F)cc3)c2O[C@@H]1CN(C)Cc1ccc(-c2ccccc2)cc1` was tested. Which cytotoxicity call did it give?
Answer: active

Question: With `O=C(NCC(F)(F)F)c1cc2c(c(-c3cccc(-c4ccccc4F)c3)n1)[C@@H](CCO)N(C(=O)CC1CC1)C2` as the compound, how does the cytotoxicity call read?
Answer: active

Question: Which cytotoxicity call does the source give for `CC[C@@]1(O)C[C@H](O[C@H]2C[C@H](N(C)C)[C@H](O[C@H]3C[C@H](O)[C@H](O[C@H]4CCC(=O)[C@H](C)O4)[C@H](C)O3)[C@H](C)O2)c2c(cc3c(c2O)C(=O)c2c(O)cccc2C3=O)[C@H]1C(=O)OC` here?
Answer: active

Question: For `C[C@@H]1CCCCO[C@@H](CN(C)S(=O)(=O)c2ccccc2)[C@H](C)CN([C@H](C)CO)C(=O)c2cc(NS(=O)(=O)c3ccc(Cl)cc3)ccc2O1`, which cytotoxicity call is on record?
Answer: inactive

Question: Which cytotoxicity call does the source give for `C[C@H]1CN([C@@H](C)CO)C(=O)c2c(c3ccccc3n2C)-c2ccccc2CO[C@H]1CN(C)C(=O)Nc1cccc(Cl)c1Cl` here?
Answer: inactive

Question: How did the cytotoxicity call turn out when `C[C@@H]1CCCCO[C@@H](CN(C)C(=O)NC2CCCCC2)[C@H](C)CN([C@@H](C)CO)C(=O)c2cc(NS(=O)(=O)c3ccc(F)cc3)ccc2O1` was run?
Answer: inactive

Question: For `COc1ccc(S(=O)(=O)Nc2ccc3c(c2)C(=O)N([C@@H](C)CO)C[C@H](C)[C@@H](CN(C)C(=O)Nc2ccc4c(c2)OCO4)OCCCC[C@H](C)O3)cc1`, which cytotoxicity call is on record?
Answer: inactive

Question: `C[C@H]1CCCCO[C@@H](CN(C)Cc2ccc(C(F)(F)F)cc2)[C@@H](C)CN([C@@H](C)CO)C(=O)c2cc(NC(=O)c3ccccc3)ccc2O1` was tested. Which cytotoxicity call did it give?
Answer: active

Question: Which cytotoxicity call does the source give for `C[C@@H]1CCCCO[C@@H](CN(C)Cc2ccc3c(c2)OCO3)[C@@H](C)CN([C@H](C)CO)C(=O)c2cc(NC(=O)Nc3ccc(C(F)(F)F)cc3)ccc2O1` here?
Answer: inactive

Question: With `COc1ccc(CN(C)C[C@@H]2OCCCC[C@H](C)Oc3ccc(NC(=O)NC(C)C)cc3C(=O)N([C@H](C)CO)C[C@H]2C)cc1` as the compound, how does the cytotoxicity call read?
Answer: inactive

Question: With `COc1ccc(-c2ccccc2)cc1NC(=O)c1ccc2nc(C)c(N(C)C(=O)CCc3ccccc3)n2c1` as the compound, how does the cytotoxicity call read?
Answer: inactive

Question: Which cytotoxicity call does the source give for `CC1CC(OC(=O)C(O)c2ccccc2)CC(C)(C)C1` (centres undefined) here?
Answer: inactive

Question: Which cytotoxicity call does the source give for `COc1ccc(S(=O)(=O)Nc2ccc3c(c2)C(=O)N([C@H](C)CO)C[C@H](C)[C@@H](CN(C)C(=O)NC(C)C)O3)cc1` here?
Answer: inactive

Question: How did the cytotoxicity call turn out when `C[C@@H]1CN([C@H](C)CO)C(=O)c2cccc(NC(=O)Nc3cccc4ccccc34)c2O[C@@H]1CN(C)C(=O)NC1CCCCC1` was run?
Answer: inactive

Question: For `COCC(=O)N1C[C@@H](C)[C@@H](OC)CN(C)C(=O)c2ccc(NC(=O)c3ccc(OC)cc3)cc2OC[C@@H]1C`, which cytotoxicity call is on record?
Answer: inactive

Question: Which cytotoxicity call does the source give for `C[C@@H]1CN([C@@H](C)CO)C(=O)c2cc(NC(=O)Nc3ccc(C(F)(F)F)cc3)ccc2O[C@H]1CN(C)Cc1ccc2c(c1)OCO2` here?
Answer: active

Question: With `COc1ccc(S(=O)(=O)Nc2ccc3c(c2)CC(=O)N([C@@H](C)CO)C[C@@H](C)[C@@H](CN(C)S(=O)(=O)c2c(C)noc2C)O3)cc1` as the compound, how does the cytotoxicity call read?
Answer: inactive

Question: `C[C@@H]1CCCCO[C@H](CN(C)Cc2ccc(C(=O)O)cc2)[C@H](C)CN([C@H](C)CO)C(=O)c2cc(NC(=O)Nc3ccc(F)cc3)ccc2O1` was tested. Which cytotoxicity call did it give?
Answer: inactive

Question: How did the cytotoxicity call turn out when `COC(=O)C(Cc1ccccc1)NC(=O)C(N)CC(=O)O` (centres undefined) was run?
Answer: inactive

Question: For `N#Cc1ccc(Oc2ccccn2)cc1`, which cytotoxicity call is on record?
Answer: inactive

Question: How did the cytotoxicity call turn out when `O=C(O)CNC(=O)C(=O)O` was run?
Answer: active

Question: For `Cc1ccc(S(=O)(=O)Nc2ccc3c(c2)C(=O)N([C@@H](C)CO)C[C@H](C)[C@H](CN(C)Cc2ccc(Cl)c(Cl)c2)O3)cc1`, which cytotoxicity call is on record?
Answer: inactive

Question: How did the cytotoxicity call turn out when `C[C@@H]1CCCCO[C@H](CN(C)Cc2ccccc2)[C@H](C)CN([C@H](C)CO)C(=O)c2cc(NC(=O)Nc3ccc(F)cc3)ccc2O1` was run?
Answer: inactive

Question: With `C[C@H]1CN([C@@H](C)CO)C(=O)c2cccc(NC(=O)NC3CCCCC3)c2O[C@@H]1CN(C)Cc1ccc(-c2ccccc2)cc1` as the compound, how does the cytotoxicity call read?
Answer: inactive

Question: For `C[C@@H]1CN([C@@H](C)CO)S(=O)(=O)c2ccc(-c3ccccc3F)cc2O[C@H]1CN(C)Cc1cncnc1`, which cytotoxicity call is on record?
Answer: inactive

Question: Which cytotoxicity call does the source give for `CN(C)CC(=O)N[C@H]1CC[C@H](CCNC(=O)C2CC2)O[C@H]1CO` here?
Answer: inactive
